Assay outcomes as filed in PubChem.
The list is not random: actives were taken first. Their share in the collection is about 2.6%.
Ba/F3 V617F tox: lowers viability of Ba/F3 cells expressing EpoR and JAK2V617F; inhibition, % at 5.6 µM; ATP luminescence; 1.1% of 220,000 active;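 active means inhibition above the campaign mean plus 3 SD over all tested compounds, cut at about 24% in these data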;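 further: cytokine-independent growth of Ba/F3 cells driven by EpoR plus mutant JAK2; 0% = DMSO-treated cells and 100% = JAK inhibitor I control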
DNA FID counter: displaces DNA intercalator in HCV helicase counter-screen. 0.17% of 290,000 active. DNA fluorescent intercalator displacement, fluorescence. inhibition, % at 7.9 µM. AID 1845; in the data active means inhibition above about 37%;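 further: 0% = vehicle and 100% = reference compound; higher means more ethidium bromide displaced from hairpin DNA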
BaF3 parental: counter-screen for JAK2V617F inhibitors: parental Ba/F3 viability inhibitors; 1.1% of 220,000 active; inhibition, % at 5.6 µM; CellTiter-Glo ATP luminescence; AID 1486;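 active means inhibition above a per-campaign cutoff, the mean inhibition of all tested compounds plus 3 SD, cut at about 27% in these data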;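 further: 0% = DMSO wells and 100% = JAK Inhibitor I control wells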
GPR7 antagonist: antagonists of human GPR7 (neuropeptides B/W receptor 1); P48145; GPR7-expressing cells, fluorescence antagonist assay; inhibition, % at 4.4 µM; 1.1% of 290,000 active; AID 1861; in the data active means inhibition above about 16%, passing the limit was not always enough;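 further: cells stimulated with the agonist NPW; 0% = agonist with vehicle and 100% = vehicle without agonist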
Target sequence (P48145 whole entry, looked up): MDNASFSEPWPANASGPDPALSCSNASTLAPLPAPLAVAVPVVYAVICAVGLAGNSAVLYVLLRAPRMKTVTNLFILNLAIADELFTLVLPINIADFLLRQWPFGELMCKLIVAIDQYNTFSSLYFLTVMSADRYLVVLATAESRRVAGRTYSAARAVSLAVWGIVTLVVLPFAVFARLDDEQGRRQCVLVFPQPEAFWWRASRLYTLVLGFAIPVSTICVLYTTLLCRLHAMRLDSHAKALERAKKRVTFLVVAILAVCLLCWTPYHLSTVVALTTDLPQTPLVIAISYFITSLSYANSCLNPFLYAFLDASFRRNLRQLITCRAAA
IEC-6 tox: counter-screen for KLF5 inhibitors: cytotoxicity in IEC-6 cells; inhibition, % at 5 µM; IEC-6 cytotoxicity, luminescence viability; 0.78% of 290,000 active; AID 1825; in the data active means inhibition above about 22%;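 further: 0% = plate median of test compound wells and 100% = cytotoxic reference compound wells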
KLF5 inhibitor: kruppel-like factor 5 inhibition; DLD-1 KLF5 promoter-luciferase reporter, luminescence; inhibition, % at 5 µM; 0.23% of 290,000 active; AID 1700;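 active means inhibition above a per-plate limit of that plate's mean compound inhibition plus 3 SD, cut at about 60% in these data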;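 further: 0% = DMSO wells and 100% = LY294002 at 200 µM; higher means less KLF5 promoter-driven luciferase light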
BaF3 tox 2: counter-screen for JAK2V617F inhibitors: parental Ba/F3 viability inhibitors; shares compounds with Ba/F3 V617F tox; inhibition, % at 5.6 µM; 31% of 580 active; CellTiter-Glo luminescence; cells kept alive by added IL-3;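 active means cell growth inhibition above the hit limit set in the earlier mutant JAK2 cell screen, cut at about 27% in these data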;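 further: plate controls were DMSO-treated cells for no effect and JAK Inhibitor I control wells for full effect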
JAK2V617F conf: Ba/F3 EpoR-JAK2V617F viability loss, confirmation. shares compounds with Ba/F3 V617F tox. 66% of 580 active. CellTiter-Glo luminescence. inhibition, % at 5.6 µM;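 active means mean inhibition above the hit cutoff derived in the earlier primary screen, cut at about 25% in these data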;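 further: 0% = DMSO-treated cells and 100% = JAK inhibitor I control wells; higher means lower luminescence from reduced cell ATP and viability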
* = called active by the depositor; nt = no result shown.

SMILES	Ba/F3 V617F tox	DNA FID counter	BaF3 parental	GPR7 antagonist	IEC-6 tox	KLF5 inhibitor	BaF3 tox 2	JAK2V617F conf
Cc1cc(C)c2nc(SCC(=O)N3CC(=O)Nc4ccccc43)c(C#N)cc2c1	66.8*	-5.2	3.7	-5.8	-0.2	-2.3	96.6*	98.5*
COc1ccc(/C=N/NC(=O)CCn2cnc(-c3ccccc3)c2-c2ccccc2)cc1	46.9*	-12.3	11.0	4.2	39.7*	9.2	62.3*	94.0*
Fc1ccc(N2CCN(Cc3ccccn3)CC2)cc1	63.2*	1.7	-0.7	-8.7	-1.7	-11.1	-4.7	-7.2
CN(C)CCCN(Cc1ccccc1)C(=S)Nc1ccc(SC(F)F)cc1	36.3*	11.5	18.0	6.4	2.2	6.5	24.6	45.4*
CCOC(=O)C(C)Oc1cccc2c(=O)n(CC(=O)NCc3ccc(F)cc3)ccc12 (configuration not stated)	28.9*	-7.9	22.2	8.2	9.9	34.3	61.7*	96.6*
CCn1c(SCc2nc(-c3ccccc3)no2)nnc1-c1ccco1	-2.1	-26.7	4.7	3.4	-3.3	7.2	nt	nt
O=S(=O)(NCCc1ccncc1)c1ccc(Br)cc1	0.1	-1.5	1.3	-4.4	-2.3	-23.3	nt	nt
O=CN/N=C/c1c(O)ccc2ccccc12	-4.3	-2.7	0.9	-7.0	-4.3	-8.6	nt	nt
c1ccc(-c2nnc3sc(CN4CCc5ccccc54)cn23)cc1	34.7*	-23.7	22.3	0.0	7.7	14.1	29.5*	30.0*
O=C(CNS(=O)(=O)c1cccc(Br)c1)NCCCc1ccccc1	nt	-20.5	nt	-10.2	8.7	7.9	nt	nt
COc1ccccc1NC(=S)NCCc1ccccc1	-1.7	-7.4	-0.4	4.0	2.0	5.8	nt	nt
Cc1ccc(/C=N/Nc2nncc(-c3ccccc3)n2)o1	0.2	-6.3	6.8	5.1	-2.5	-58.8	nt	nt
Cc1ccc(C(=O)N2CCN3C(=O)c4ccccc4C23c2ccc(Cl)cc2)cc1 (configuration not stated)	28.1*	-39.3	21.9	-7.2	16.9	-8.7	16.0	36.4*
COc1ccc(OC)c(C2=Nn3c(nnc3C3CCCCC3)SC2)c1	-1.0	-27.9	5.6	-4.0	3.5	-18.0	nt	nt
Cc1cc(C)n(-c2nnc(C)n2/N=C/c2ccco2)n1	6.0	-2.0	8.2	13.8	-1.1	9.3	nt	nt
COc1ccccc1CNS(=O)(=O)c1cc(C)ccc1OC	-1.9	-19.9	2.4	4.4	1.8	6.1	nt	nt
COc1cccc(/C=N/Nc2nc3ccccc3[nH]2)c1O	77.2*	3.1	21.1	-13.2	4.7	36.3	59.0*	88.8*
CCCCOc1ccccc1C1C(C(=O)OC)=CN(CC)C=C1C(=O)OC	28.9*	-1.7	26.4	2.8	12.9	-30.0	29.7*	35.1*
COC(=O)COc1cccc2c(=O)n(CC(=O)NCc3ccc(F)cc3)ccc12	73.8*	-7.0	7.8	-0.3	4.8	28.5	20.5	86.0*
Cc1ccc(NC(=O)C(=Cc2ccc(C(=O)O)cc2)C(=O)Nc2ccc(C)cc2C)c(C)c1	35.6*	-33.8	0.8	2.3	-7.5	3.9	6.2	61.1*
CCCCn1c(=N)n(CC(=O)c2ccc(Br)s2)c2ccccc21	71.3*	18.3	-3.8	6.9	-1.4	9.8	6.2	60.5*
COc1cccc(C(=O)Nc2ccc(F)cc2F)c1	4.1	-3.8	9.7	7.6	-2.3	-65.0	nt	nt
O=[N+]([O-])c1ccc(-c2nc3ccc([N+](=O)[O-])cc3[nH]2)cc1	2.7	13.2	10.1	4.6	6.3	-77.0	nt	nt
O=C(C=C=Nc1ccccc1)C(=O)N=C=Cc1ccccc1	67.5*	2.9	19.2	10.9	5.2	-3.7	4.8	79.0*
Cc1occc1C(=O)Nc1ccc(OCc2ccccc2)cc1	4.6	-16.6	11.8	10.5	9.0	-108.7	nt	nt
SMILES	Ba/F3 V617F tox	DNA FID counter	BaF3 parental	GPR7 antagonist	IEC-6 tox	KLF5 inhibitor	BaF3 tox 2	JAK2V617F conf
CC(C)C[C@H](NC(=O)OC(C)(C)C)c1nnc(SCC(=O)Nc2ccc(Br)cc2)o1	99.3*	-23.4	3.0	-9.2	-4.0	-5.3	-5.5	-1.5
OC(C#CCN1CCCC1)(c1ccccc1)c1cccc(F)c1 (configuration not stated)	2.2	8.7	4.2	-1.5	-4.1	-7.5	nt	nt
Cc1cc(C)cc(OCC(=O)O/N=C(\N)c2cccnc2)c1	34.8*	-15.1	4.1	1.7	-2.3	-18.1	-2.3	-2.8
O=c1cc2c(nn1Cc1ccccc1)-c1ccccc1CC2	4.0	-30.1	12.3	-0.8	11.0	-3.5	nt	nt
O=C(CN1CCN(S(=O)(=O)c2ccc(Br)cc2)CC1)Nc1ccc(F)cc1F	0.4	-28.8	8.1	12.9	2.9	-31.4	nt	nt
Cc1ccc(S(=O)(=O)NCc2ccc(C(=O)N(C)CCC#N)cc2)cc1	92.8*	-14.3	2.6	-6.4	1.2	-12.9	-1.7	3.6
O=C(NCCNc1ccc([N+](=O)[O-])cc1)c1ccc(Cl)cc1	0.6	10.3	4.0	7.4	8.6	-20.9	nt	nt
Cc1ccc(S(=O)(=O)N(CCCN2CCCC2=O)Cc2cc3c(C)ccc(C)c3[nH]c2=O)cc1	61.6*	-9.6	23.2	4.7	5.4	-6.3	-6.5	12.1
Clc1ccc2c(NCc3ccccn3)ncnc2c1	2.7	0.2	3.6	-1.5	8.0	-30.7	nt	nt
O=C(CSc1nnc(Cc2ccccc2)o1)N1CCc2ccccc21	-0.4	-4.1	3.6	-7.0	-4.0	-42.7	nt	nt
CCN1CCN(C(c2nnnn2Cc2ccc3c(c2)OCO3)C(C)C)CC1 (configuration not stated)	-1.3	2.4	4.2	2.3	-2.6	-17.9	nt	nt
CCCOc1ccc2ccccc2c1/C=N/n1c(C)nnc1-n1nc(C)cc1C	23.5*	-27.9	25.9	8.1	12.0	-9.2	55.0*	65.7*
O=C(C[n+]1cc(-c2ccccc2)n2c1CCC2)OCc1ccccc1	0.7	0.1	3.0	-6.9	5.3	-18.3	nt	nt
Oc1ccc(/C=N/N2CCN(C3c4ccccc4-c4ccccc43)CC2)cc1O	70.1*	-5.9	2.1	-1.5	-2.1	-15.1	9.1	89.9*
COc1ccc(C2=Nn3c(nnc3C3CCCCC3)SC2)cc1OC	24.8*	-28.1	10.4	-27.6	8.1	4.0	12.9	51.5*
CCN(CC)c1ccc2c(c1)OC(N)=C(C#N)C2c1cccnc1 (configuration not stated)	83.5*	-12.4	13.2	9.3	8.8	19.4	78.4*	97.7*
Cc1ccc(NC(=O)C(C)c2cccc(C(=O)c3ccccc3)c2)cc1O (configuration not stated)	-0.8	-18.1	6.1	-8.3	-5.1	-32.8	nt	nt
COc1ccc2cc(C(=O)N/N=C/c3sc4ccccc4c3O)ccc2c1	1.4	-10.7	3.5	-4.6	-4.1	-4.7	nt	nt
OC(c1cc(-c2ccc(Cl)cc2)nc2ccccc12)C1CCCCN1 (configuration not stated)	65.1*	20.5	1.8	62.9*	34.0*	-12.0	4.7	20.4
CC(C)C[C@H](N)c1nnc(SCC(=O)Nc2ccc(Br)cc2)o1	nt	15.9	nt	7.3	2.2	-9.8	nt	nt
